BaF3 parental: reduces parental Ba/F3 cell viability, JAK2V617F counter-screen; CellTiter-Glo ATP luminescence; actives 1.1% (n = 220,000); inhibition, % at 5.6 µM;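 active = inhibition above a per-campaign cutoff, the mean inhibition of all tested compounds plus 3 SD, cut at about 27% in these data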;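 note: 0% = DMSO wells and 100% = JAK Inhibitor I control wells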
IEC-6 cytotox: counter-screen for KLF5 inhibitors: cytotoxicity in IEC-6 cells; inhibition, % at 5 µM; AID 1825; IEC-6 cytotoxicity, luminescence viability; actives 0.78% (n = 290,000);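 note: 0% = plate median of test compound wells and 100% = cytotoxic reference compound wells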
KLF5 inh: kruppel-like factor 5 inhibition. inhibition, % at 5 µM. actives 0.23% (n = 290,000). DLD-1 KLF5 promoter-luciferase reporter, luminescence;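 active = inhibition above a per-plate limit of that plate's mean compound inhibition plus 3 SD, cut at about 60% in these data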;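 note: 0% = DMSO wells and 100% = LY294002 at 200 µM; higher means less KLF5 promoter-driven luciferase light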
aSyn 5UTR inh: MLPCN primary screen, SNCA 5' untranslated region; inhibition, % (tested at 7.5 µM); alpha-synuclein 5'UTR reporter, inhibitor activity; actives 0.82% (n = 300,000); AID 1813; in the data active = inhibition above about 60%;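 note: H4 neuroglioblastoma cells stably carrying SNCA 5'UTR luciferase fusion; 0% = DMSO wells and 100% = positive control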
Ba/F3 V617F tox: reduce viability of Ba/F3 cells dependent on JAK2V617F. actives 1.1% (n = 220,000). inhibition, % at 5.6 µM. Ba/F3 EpoR-JAK2V617F viability, ATP luminescence;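 active = inhibition above the campaign mean plus 3 SD over all tested compounds, cut at about 24% in these data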;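 note: cytokine-independent growth of Ba/F3 cells driven by EpoR plus mutant JAK2; 0% = DMSO-treated cells and 100% = JAK inhibitor I control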
APP 5UTR inh: APP translation inhibition | SH-SY5Y APP 5'UTR-luciferase reporter, luminescence | actives 0.82% (n = 190,000) | AID 1285 | inhibition, % at 2 µM;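 active = inhibition above a set limit, derived from the sample mean plus 3 SD, cut at about 45% in these data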
IEC-6 tox confirm: confirmation of cytotoxic compounds in rat IEC-6 intestinal epithelial cells | IEC-6 rat intestinal epithelial viability, luminescence | shares compounds with IEC-6 cytotox | actives 63% (n = 1,900) | inhibition, % at 5 µM;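 note: 0% = vehicle and 100% = reference cytotoxic drug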
* marks the source's active call; other numbers are inactive results; . = not tested or not shown. Rows were chosen to be rich in hits. Some 2.2% of all compounds tested hit in one or more screens of this group. Cut-off read from the data, not from the text of the source, unless noted: active = inhibition above about 22%; inactive = the rest.

SMILES	BaF3 parental	IEC-6 cytotox	KLF5 inh	aSyn 5UTR inh	Ba/F3 V617F tox	APP 5UTR inh	IEC-6 tox confirm
COc1ccccc1NCCC(=O)O	-3	-12	-42	4	0	.	.
Cc1ccc(-c2cc(C(=O)N/N=C/c3c(C)nn(-c4ccccc4)c3C)n[nH]2)s1	82*	68*	40	40	74*	92*	56*
O=C(Nc1cc(-c2nc3ncccc3o2)ccc1Cl)c1ccc([N+](=O)[O-])o1	.	93*	-27	-200	.	.	30*
O=C(Nc1ccc(N2CCN(Cc3ccccc3F)CC2)cc1)c1ccc([N+](=O)[O-])o1	.	72*	19	105*	.	.	33*
COc1cccc2[nH]c(C(=O)NCc3ccccc3)cc12	.	-2	-35	-7	.	.	.
CCCN(CC(=O)Nc1ccccc1C)C(=O)c1ccc(=O)n(Cc2ccccc2)n1	.	.	.	4	.	.	.
Cc1ccc(Nc2nc(N)nc(-c3oc4ccccc4c3C)n2)cc1	76*	83*	58	91*	76*	92*	79*
O=C(Nc1c2c(nn1-c1ccc([N+](=O)[O-])cc1)CS(=O)(=O)C2)c1ccccc1F	.	0	-12	5	.	.	.
CSc1cccc(NC(=O)c2cnn3ccccc23)c1	-3	-2	-154	-100	-2	.	.
C/C(=N\NC(=O)c1n[nH]c2c1CCC2)c1ccco1	86*	79*	61	44	83*	.	10
O=C(Nc1ccccc1N1CCCC1)c1ccc([N+](=O)[O-])o1	.	66*	-15	-112	.	.	17
Cc1ccc(-n2c(C)cc(/C=C3\SC(=O)NC3=O)c2C)cc1	.	-14	-190	-174	.	.	.
CCN(CC)CCNC(=O)c1ccc(Cl)c(S(=O)(=O)Nc2ccccc2OC)c1	2	2	5	9	1	-9	.
COc1ccc(-n2nc3c(c2NC(=O)COc2ccccc2F)CS(=O)(=O)C3)cc1	.	-2	-24	6	.	.	.
N=c1ccn2c(n1)O[C@H]1[C@H](O)[C@@H](CO)O[C@H]12	.	92*	6	57	.	.	74*
CCCn1cc(CN2CCC(n3nccc3NC(=O)c3ccc4c(c3)OCO4)CC2)c(C)n1	.	0	-35	-4	.	.	.
CN1CCc2c(sc(NC(=O)c3ccc([N+](=O)[O-])o3)c2C(N)=O)C1	.	101*	34	86*	.	.	88*
O=C1CC(c2ccc(O)cc2)Oc2cc(O)cc(O)c21 (configuration not stated)	0	-12	-20	-18	-3	-6	.
CC1c2cc3c(cc2CCN1C(=O)c1ccc(Br)cc1)OCCCO3 (configuration not stated)	.	39*	7	30	.	.	37*
CCCCCC(=O)c1c(C)[nH]c(C(=O)OCC)c1C	1	1	-32	11	-3	-20	.
CCCCn1c(N)c(N(CC(C)C)C(=O)c2ccc(F)c(S(=O)(=O)N3CCOCC3)c2)c(=O)[nH]c1=O	.	.	.	12	.	.	.
CCCC(=O)Nc1nc2ccc(NC(=O)c3ccccc3F)cc2s1	80*	75*	36	37	82*	76*	55*
Cc1ccc(/C=N/NC(=O)c2cc(-c3ccncc3)nc3ccccc23)o1	.	65*	60	-12	.	.	45*
COc1ccc(CCN(C)c2ncnc3sccc23)cc1OC	1	-1	-14	11	5	2	.
Cc1ccc(NC(=O)/C=C/c2ccco2)nc1	82*	86*	30	-63	85*	89*	57*
SMILES	BaF3 parental	IEC-6 cytotox	KLF5 inh	aSyn 5UTR inh	Ba/F3 V617F tox	APP 5UTR inh	IEC-6 tox confirm
COc1ccc(C2CC(C(F)(F)F)n3nc(C(=O)N(C)Cc4cn(C)nc4C)c(Cl)c3N2)cc1 (configuration not stated)	4	-1	-14	-17	0	-7	.
Cc1ccc(S(=O)(=O)Nc2ccc(Br)cc2C(NCC(=O)O)c2ccccc2)cc1 (configuration not stated)	-1	4	31	30	0	-11	.
O=C1c2ccccc2CN1C(CO)Cc1ccccc1 (configuration not stated)	.	-1	-17	-3	.	.	.
Cc1cccc(C)c1NC(=O)c1nc(S(=O)(=O)Cc2ccccc2)ncc1Cl	.	38*	18	19	.	.	15
Cc1nnc(N/N=C/c2cc([N+](=O)[O-])c(N3CCC(C)CC3)cc2N2CCC(C)CC2)n1N	5	103*	44	-19	2	6	12
CN(C)c1ccc(C(C(=O)NC2CCCC2)N(C(=O)c2csnn2)C2CC2)cc1 (configuration not stated)	.	-6	-8	9	.	.	.
Cc1c(CN(C)C)c2c(n1C)C(=O)c1ccc(Br)cc1-2	11	9	-7	-10	8	-15	.
COc1ccc(CCNC(=O)C(=O)NCC2OCCN2C(=O)c2ccc(Cl)cc2)cc1 (configuration not stated)	.	-2	-17	30	.	.	.
O=C1CCCc2cc3c(cc21)CC1(C3)Cc2cc3c(cc2C1)C(=O)CCC3	-6	32*	17	-39	-3	.	35*
COc1ccc(-n2cc(-c3ccc(C)cc3)[n+]3c2SCC3)cc1	71*	27*	0	-23	94*	-2	21
Cc1cc2nc3c(nc2cc1C)CCCC3	.	7	-83	-178	.	.	.
CCC1=Nc2cc(C(=O)NCCCOC(C)C)ccc2Sc2ccccc21	5	1	-3	-10	-2	15	.
N#Cc1cn(-c2cccc(C(F)(F)F)c2)c(=O)[nH]c1=O	.	3	-52	-3	.	.	.
CCOC(=O)c1cc2c(ccn2C)n1CC(=O)N(Cc1ccccc1)c1ccccc1	6	32*	-3	28	4	-19	2
Nc1nc(Cl)nc2c1ncn2[C@H]1C[C@H](O)[C@@H](CO)O1	95*	90*	19	84*	101*	76*	68*
O=C(Nc1cccc2ccccc12)c1ccc([N+](=O)[O-])o1	.	96*	-34	-179	.	.	22*
CC(C)OC(=O)Nc1ccc2c(c1)N(C(=O)N1CCN(C)CC1)c1ccccc1CC2	29*	35*	-55	-62	25*	.	21
CC(=O)Nc1ccc(S(=O)(=O)N(C)CC(=O)OCC(=O)NCc2ccco2)cc1	.	.	.	-6	.	.	.
COc1ccccc1/C=N/NC(=O)c1cc2c(OC)c(OC)ccc2[nH]1	.	47*	57	-61	.	.	15
